For one assay, the target named is Albumin (Bos taurus) (UniProt P02769). Kind of assay: bovine serum albumin binders on microarray, profiling panel, artefact control for SMM control protein annotation, biochemical, small-molecule microarray, Alexa647 label, 635/667 nm fluorescence (AID 1118).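 Also: score merges 667 nm emission intensity and signal-to-noise per printed compound spot.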 The note with it: BSA-A647 binding, fluorescence 635 nm, higher = more signal.
A short description of assay [1]: small-molecule microarray binders of probe aXIP, primary screen, biochemical, NeuroSMM set, 635/667 nm fluorescence (AID 1119).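 Also: probe is the protein aXip251-270 applied at 1 µg/mL to compound-printed slides; binding of probe to printed compounds measured as 667 nm fluorescence plus signal to noise.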 The note with it: higher = more signal, called active from +8 up or from −8 down.
Assay [2] is described as follows: small-molecule binders of probe aNOTCH3, primary screen, biochemical, small-molecule microarray, 635/667 nm fluorescence (AID 1120).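 Also: probe is a biotin-tagged antibody raised against NOTCH3 rather than NOTCH3 protein; score merges spot fluorescence near 667 nm with spot signal to noise.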 The settings on record: higher = more signal.
The nature of assay [3]: small-molecule binders of probe aNOTCH2, primary screen, biochemical, small-molecule microarray, 635/667 nm fluorescence (AID 1121).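 Also: score merges feature fluorescence read at 667 nm with its signal to noise.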 The settings on record: higher = more signal.
The target in assay [4] is Carbonic anhydrase 2 (Homo sapiens) (UniProt P00918). Kind of assay: CAII small-molecule binders, profiling panel, biochemical, small-molecule microarray, Alexa647-labelled CAII (AID 1122). The settings on record: CAII-A647 binding fluorescence, higher = more signal.
The nature of assay [5]: COS7 lysate on small-molecule microarray, probe aHis, 635 nm (AID 1123).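 Also: z-score combines 667nm fluorescence intensity with signal-to-noise per printed compound spot.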 The settings on record: COS7 cell lysate, fluorescence, higher = more signal.
Assay [6] can be described thus: compound binding in COS7 lysate, probe aLAP1, primary screen, cell lysate, small-molecule microarray (AID 1124).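 Also: lysate comes from COS7 cells expressing LAP1 and is applied at 0.3 µg/mL; score merges spot fluorescence near 667 nm with signal-to-noise over triplicate slides.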 The settings on record: probe aLAP1, fluorescence, higher = more signal.
A further assay relates to Sam68 (KHDRBS1). The assay can be described thus: Sam68 small-molecule binders, primary screen, biochemical, small-molecule microarray, 635 nm fluorescence (AID 1125).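 Also: score merges 667 nm channel intensity with signal to noise over triplicate slides.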 The note with it: small-molecule microarray binding, higher = more signal.
The subject of assay [7] is Chordin-like protein 2 (CHRDL2). Kind of assay: CHRDL2 small-molecule binders, primary screen, biochemical, small-molecule microarray, 635 nm fluorescence (AID 1126).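 Also: printed compound slides probed with Chrdl2 protein at 4 µg/mL for 1 h at 4 C; score merges 667 nm emission intensity with signal to noise over three replicate slides.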 The settings on record: small-molecule microarray binding, fluorescence 635 nm; higher = more signal.
The target in assay [8] is Concanavalin-A (Canavalia ensiformis) (UniProt P02866). The assay can be described thus: ConA small-molecule binders, primary screen, artefact control for SMM control protein annotation, biochemical, small-molecule microarray, Alexa647 label, 635 nm (AID 1127).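 Also: z combines 667 nm emission intensity with signal-to-noise across three replicate slides.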 The note with it: ConA-A647 binding fluorescence, higher = more signal.
Chain of Concanavalin-A (Canavalia ensiformis) (P02866 whole entry, looked up): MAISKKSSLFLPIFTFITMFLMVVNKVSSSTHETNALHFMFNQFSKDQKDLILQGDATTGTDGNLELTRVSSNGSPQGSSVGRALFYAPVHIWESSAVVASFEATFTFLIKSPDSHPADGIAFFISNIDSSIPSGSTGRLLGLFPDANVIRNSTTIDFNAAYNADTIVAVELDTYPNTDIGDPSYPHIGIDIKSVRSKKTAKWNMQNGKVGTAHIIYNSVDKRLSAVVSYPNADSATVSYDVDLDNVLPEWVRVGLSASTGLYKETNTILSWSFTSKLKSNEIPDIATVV
The nature of assay [9]: anti-His antibody binders, primary screen, artefact control for SMM control protein annotation, biochemical, small-molecule microarray, 635 nm fluorescence (AID 1128).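 Also: score merges feature fluorescence with signal-to-noise for each printed compound spot.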 The settings on record: anti-His Alexa647 antibody binding, higher = more signal.
Assay [10] has as its system Human papillomavirus type 1a E7 protein (residues 1-88). The assay can be described thus: HPV1a E7 small-molecule binders, primary screen, biochemical, small-molecule microarray, residues 1-88, 635 nm (AID 1129). The settings on record: small-molecule microarray binding, fluorescence 635 nm; higher = more signal.
Assay [11] concerns the target Focal adhesion kinase 1 (Homo sapiens) (UniProt Q05397). The assay can be described thus: small-molecule microarray binders of FAK, primary screen, biochemical, 635/667 nm fluorescence, BSA, DTT (AID 1130).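 Also: composite of spot emission at 667 nm and signal to noise over triplicate slides.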 The settings on record: PTK2 binding, 635 nm fluorescence, higher = more signal.
Assay [12] has as its system Fibrinogen (Alexa647-labelled). Kind of assay: fibrinogen binders on compound microarrays, profiling panel, artefact control for SMM control-protein annotation, biochemical, small-molecule microarray, 635/667 nm fluorescence (AID 1131).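 Also: z-score merges 667 nm fluorescence with per-spot signal-to-noise over triplicate slides.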 The settings on record: fibrinogen-A647 binding fluorescence, higher = more signal.
For assay [13], the target named is Follistatin (Homo sapiens) (UniProt P19883). Kind of assay: follistatin binders on small-molecule microarrays, primary screen, biochemical, small-molecule microarray, 635/667 nm fluorescence (AID 1132). The settings on record: FST binding, 635 nm fluorescence, higher = more signal.
Chain of Follistatin (Homo sapiens) (P19883 whole entry, looked up): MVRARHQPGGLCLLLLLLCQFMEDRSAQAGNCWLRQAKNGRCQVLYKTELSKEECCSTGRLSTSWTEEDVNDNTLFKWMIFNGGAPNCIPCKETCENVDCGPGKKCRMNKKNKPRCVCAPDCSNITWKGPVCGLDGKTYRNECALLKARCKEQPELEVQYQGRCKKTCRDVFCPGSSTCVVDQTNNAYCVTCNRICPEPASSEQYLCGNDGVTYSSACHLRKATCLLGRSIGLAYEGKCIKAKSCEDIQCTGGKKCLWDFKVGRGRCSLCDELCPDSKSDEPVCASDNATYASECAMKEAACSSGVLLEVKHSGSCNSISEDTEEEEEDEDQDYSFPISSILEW
Assay [14] concerns the target Fibroblast growth factor 2 (Homo sapiens) (UniProt P09038). Kind of assay: FGF2 binders on small-molecule microarrays, primary screen, biochemical, small-molecule microarray, 635/667 nm fluorescence (AID 1133). The note with it: small-molecule microarray binding, FGF2, fluorescence 635/667; higher = more signal.
Assay [15] in a line: mitochondrial membrane potential change in A549 cells, profiling panel, cell-based, JC-1 fluorescence, basal, 24 h, 100 nL (AID 1138).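 Also: A549 lung adenocarcinoma cells under basal conditions with no added stimulus; test concentration not given here.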 The note with it: higher = more signal.
The next assay concerns Lefty1. Kind of assay: Lefty1 binders on small-molecule microarrays, primary screen, biochemical, small-molecule microarray, 635/667 nm fluorescence (AID 1139). The settings on record: small-molecule microarray binding, fluorescence 635/667; higher = more signal.
The test system of assay [16] is wheat germ agglutinin (Triticum aestivum), Alexa647-labelled. Kind of assay: wheat germ agglutinin binders on compound microarrays, profiling panel, artefact control for SMM control-protein annotation, biochemical, small-molecule microarray, 635/667 nm fluorescence (AID 1140).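 Also: score merges 667 nm feature emission with signal to noise over triplicate slides.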 The note with it: WGA-A647 binding, 635 nm fluorescence, higher = more signal.
Assay [17] concerns the target Luciferin 4-monooxygenase (Photinus pyralis) (UniProt P08659). Kind of assay: firefly luciferase enzyme inhibitors, primary screen, biochemical, luminescence, purified enzyme, 2006 set (AID 1141).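 Also: cell-free assay with purified firefly luciferase at 100 ng per well in PBS; test concentration not given here.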 The note with it: SteadyGlo luminescence, 30 min, higher = more signal, called active from +8 up or from −8 down.

SMILES strings stand for the structures. Calls of active or inactive are those of the source.

Chain of Luciferin 4-monooxygenase (Photinus pyralis) (P08659 whole entry, looked up): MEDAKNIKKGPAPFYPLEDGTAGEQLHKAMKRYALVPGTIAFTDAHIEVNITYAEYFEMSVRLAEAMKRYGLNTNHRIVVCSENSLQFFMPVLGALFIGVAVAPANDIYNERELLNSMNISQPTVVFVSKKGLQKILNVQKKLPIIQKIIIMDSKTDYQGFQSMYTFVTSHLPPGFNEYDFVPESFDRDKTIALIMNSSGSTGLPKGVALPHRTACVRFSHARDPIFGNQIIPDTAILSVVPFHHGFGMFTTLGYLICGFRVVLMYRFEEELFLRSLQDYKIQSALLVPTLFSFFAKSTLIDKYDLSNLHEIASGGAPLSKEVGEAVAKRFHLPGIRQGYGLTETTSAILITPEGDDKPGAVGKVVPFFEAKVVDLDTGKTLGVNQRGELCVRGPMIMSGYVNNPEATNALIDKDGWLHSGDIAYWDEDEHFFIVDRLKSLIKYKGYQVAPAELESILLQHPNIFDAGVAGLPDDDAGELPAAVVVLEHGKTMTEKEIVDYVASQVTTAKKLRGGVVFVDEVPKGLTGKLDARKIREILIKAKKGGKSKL
Chain of Albumin (Bos taurus) (P02769 whole entry, looked up): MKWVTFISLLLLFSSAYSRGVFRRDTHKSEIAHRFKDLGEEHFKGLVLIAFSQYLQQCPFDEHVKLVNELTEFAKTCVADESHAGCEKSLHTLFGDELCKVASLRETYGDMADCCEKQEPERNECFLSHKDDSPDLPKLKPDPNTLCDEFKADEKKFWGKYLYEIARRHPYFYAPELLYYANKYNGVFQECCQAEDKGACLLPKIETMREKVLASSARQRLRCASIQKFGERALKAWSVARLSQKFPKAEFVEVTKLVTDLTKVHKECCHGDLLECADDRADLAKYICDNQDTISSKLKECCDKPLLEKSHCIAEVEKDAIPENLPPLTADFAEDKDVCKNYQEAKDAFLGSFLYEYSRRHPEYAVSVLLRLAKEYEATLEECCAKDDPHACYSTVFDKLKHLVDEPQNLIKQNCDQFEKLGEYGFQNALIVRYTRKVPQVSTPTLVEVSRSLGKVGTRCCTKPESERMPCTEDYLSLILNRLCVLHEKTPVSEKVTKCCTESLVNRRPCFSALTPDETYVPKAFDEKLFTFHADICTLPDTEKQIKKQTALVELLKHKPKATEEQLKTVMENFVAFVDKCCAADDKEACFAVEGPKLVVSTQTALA
Chain of Focal adhesion kinase 1 (Homo sapiens) (Q05397 whole entry, looked up): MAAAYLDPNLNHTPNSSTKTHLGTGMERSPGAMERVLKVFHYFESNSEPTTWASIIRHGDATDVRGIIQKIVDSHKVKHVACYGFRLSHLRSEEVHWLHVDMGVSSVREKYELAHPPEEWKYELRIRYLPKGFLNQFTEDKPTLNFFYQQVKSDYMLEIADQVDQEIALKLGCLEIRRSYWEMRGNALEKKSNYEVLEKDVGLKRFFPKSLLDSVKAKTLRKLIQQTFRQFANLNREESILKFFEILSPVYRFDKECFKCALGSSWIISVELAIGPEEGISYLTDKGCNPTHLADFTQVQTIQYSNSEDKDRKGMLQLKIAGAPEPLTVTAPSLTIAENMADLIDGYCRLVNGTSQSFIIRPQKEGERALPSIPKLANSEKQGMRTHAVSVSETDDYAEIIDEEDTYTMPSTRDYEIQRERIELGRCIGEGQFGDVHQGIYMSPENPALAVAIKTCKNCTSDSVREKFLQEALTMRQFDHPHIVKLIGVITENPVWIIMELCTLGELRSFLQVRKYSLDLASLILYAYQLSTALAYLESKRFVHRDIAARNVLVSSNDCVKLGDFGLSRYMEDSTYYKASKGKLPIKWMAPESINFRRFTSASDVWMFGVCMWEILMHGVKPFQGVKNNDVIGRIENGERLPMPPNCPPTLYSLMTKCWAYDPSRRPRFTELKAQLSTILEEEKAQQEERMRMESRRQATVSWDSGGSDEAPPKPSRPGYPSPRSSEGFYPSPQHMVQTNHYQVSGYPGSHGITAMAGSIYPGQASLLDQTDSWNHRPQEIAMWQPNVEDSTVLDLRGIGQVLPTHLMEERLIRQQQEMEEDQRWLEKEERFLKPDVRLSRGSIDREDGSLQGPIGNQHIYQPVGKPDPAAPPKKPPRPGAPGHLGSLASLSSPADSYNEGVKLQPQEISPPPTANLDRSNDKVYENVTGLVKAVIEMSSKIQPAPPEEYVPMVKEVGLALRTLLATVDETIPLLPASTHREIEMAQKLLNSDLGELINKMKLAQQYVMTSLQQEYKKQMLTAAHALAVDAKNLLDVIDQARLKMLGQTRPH
Chain of Fibroblast growth factor 2 (Homo sapiens) (P09038 whole entry, looked up): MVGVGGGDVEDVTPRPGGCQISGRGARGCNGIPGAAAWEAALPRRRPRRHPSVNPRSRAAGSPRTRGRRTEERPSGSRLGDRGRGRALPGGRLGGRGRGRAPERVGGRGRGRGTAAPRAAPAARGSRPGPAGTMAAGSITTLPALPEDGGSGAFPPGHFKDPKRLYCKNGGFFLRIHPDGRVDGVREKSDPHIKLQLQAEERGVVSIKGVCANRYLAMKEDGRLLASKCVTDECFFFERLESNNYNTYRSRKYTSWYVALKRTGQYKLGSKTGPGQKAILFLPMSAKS

As to `CC(C)(C)OC(=O)CC[C@@]1(C(=O)NCCN2CCOCC2)N=C(c2ccc(OCCCO)cc2)O[C@@H]1c1ccccc1`, the composite z-score with Albumin (Bos taurus) turned out to be 1.03; in assay [2], 0.209; in assay [3], 0.0129; in assay [4], 0.539; in assay [5] it was 1.46; in assay [6] it was 0.275. In addition, the composite z-score in the assay with Sam68 (KHDRBS1) is 1.3; in assay [7] it was -0.0233; in assay [8] it was 1.17; in [9], 1.37; in [10], 1.19; in assay [11] it was 0.111. Also, the composite z-score stood at 1.01 in assay [12]; 1.28 in assay [13]; 0.695 in assay [14]; 0.499 in the assay on Lefty1; 1.22 in assay [16]. Also, in assay [1], the composite Z-score was -0.548 (inactive). Moreover, the z-score was 1.59 in assay [15] and -1.66 (inactive) in [17].
On to `C=CC(=C)C1=CCO[C@@H]1[C@H]1CCCN1S(=O)(=O)c1ccccc1[N+](=O)[O-]`, for which the composite z-score with Albumin (Bos taurus) was 0.656; in assay [2] it was 0.117; in assay [3] it was -0.0926; in assay [4] it was 0.481; in [5], 0.158; in [6], -0.262. In addition, the composite z-score with Sam68 (KHDRBS1) is 0.471; in assay [7], 1.04; in [8] it was 1.1; in assay [9] it was 0.2; in assay [10] it was 0.25; in [11], -0.318. Besides, the composite z-score in assay [12] amounted to 0.802; in [13], 0.976; in assay [14], 0.174; with Lefty1, 0.767; in assay [16], 0.241. In addition, the composite Z-score in assay [1] was 0.0499 (inactive). Also, the z-score in assay [15] was -0.295; in [17], 0.0352 (inactive).
With `O=C1O[C@@H](c2ccccc2)[C@@H](c2ccccc2)N2[C@@H](c3ccc(OCCO)cc3)[C@]3(C(=O)Nc4ccc(C#CC5=CCCCC5)cc43)[C@@H](C(=O)O)[C@H]12`, the composite z-score in the assay with Albumin (Bos taurus) was 0.953; in [2], 0.206; in [3] it was 0.0588; in assay [4] it was 0.499; in [5], 0.866; in [6], 0.711. Moreover, the composite z-score is 1.3 with Sam68 (KHDRBS1); 0.0501 in assay [7]; 1.16 in [8]; 1.42 in assay [9]; 1.01 in assay [10]; 1.31 in [11]. Also, the composite z-score in assay [12] is 0.865; in assay [13], 0.878; in assay [14], 0.34; with Lefty1, 0.46; in assay [16], 0.997. In assay [1], the composite Z-score was 0.556 (inactive). The results for the z-score in [15] and in [17] were -2.48 and -6.59 (inactive), respectively.
For the compound `COC(=O)C(CC#Cc1ccc2c(c1)[C@]1(C(=O)N2)[C@H](c2ccc(OCCO)cc2)N2[C@H](c3ccccc3)[C@H](c3ccccc3)OC(=O)[C@H]2[C@@H]1C(=O)NC[C@H](O)c1ccccc1)C(=O)OC`, the composite z-score is 0.819 in the assay with Albumin (Bos taurus); 0.0556 in assay [2]; -0.115 in [3]; 0.497 in assay [4]; 1.97 in [5]; -0.131 in assay [6]. Besides, the composite z-score was 1.29 in the assay with Sam68 (KHDRBS1); -0.28 in assay [7]; 1.14 in assay [8]; 1.06 in assay [9]; 1.23 in assay [10]; 0.751 in assay [11]. The composite z-score in assay [12] came out at 0.849; in assay [13], 0.966; in assay [14], 0.387; with Lefty1, 0.346; in [16] it was 1.16. Further, the composite Z-score in [1] was 0.0996 (inactive). The values for the z-score in assay [15] and in assay [17] were -0.816 and -1.67 (inactive), respectively.
Consider `O=C1OCCC=C[C@H]2OC34C=CCN(Cc5ccccc5)C(=O)[C@H]3N(CCCCCO)C(=O)[C@@H]4C12` (stereo not given in full), for which the composite z-score in the assay with Albumin (Bos taurus) is 0.863; in assay [2], -0.28; in assay [3], -0.173; in [4], 0.763; in assay [5] it was 2.1; in assay [6], 0.743. The composite z-score with Sam68 (KHDRBS1) was 0.954; in [7], -1.32; in assay [8], -0.262; in assay [9], 0.206; in [10], 0.702; in assay [11], 1.95. Besides, the composite z-score is -1.44 in assay [12]; -0.618 in assay [13]; -1.16 in [14]; 0.475 in the assay with Lefty1; 0.809 in [16]. For the same compound, the composite Z-score in [1] was 0.452 (inactive). Also, the z-score in [15] is 0.758; in assay [17], 0.0657 (inactive).
Take `CC(=O)NCCCC[C@@H]1NC(=O)[C@@H]2C[C@H](C(=O)NCCCCCCNC(=O)CS)[C@H](c3ccc(O)cc3)N2C1=O`: the composite z-score was -0.0424 with Albumin (Bos taurus); -0.256 in assay [2]; -0.129 in assay [3]; 0.597 in assay [4]; 0.846 in [5]; 0.386 in assay [6]. In addition, the composite z-score in the assay with Sam68 (KHDRBS1) is 0.464; in assay [7], -0.573; in assay [8], 0.647; in [9], 3.39; in assay [10], 0.964; in [11], 0.208. Also, the composite z-score in [12] came to 0.224; in [13], 0.304; in assay [14] it was 0.104; with Lefty1, 0.236; in assay [16], 0.418. Also, the composite Z-score in assay [1] is -0.202 (inactive). Also, the z-score in assay [15] was -0.177; in assay [17], -0.557 (inactive).
As for `CCCCCCc1nc(CCCc2cc3c(c(CCCCCC)n2)[Si](C(C)C)(C(C)C)OC3)cc2c1[Si](C(C)C)(C(C)C)OC2`, the composite z-score in the assay with Albumin (Bos taurus) was -1.17; in [2], -0.0427; in [3] it was -0.0649; in assay [4], -0.567; in [5], 0.111; in assay [6] it was 0.0313. The composite z-score in the assay on Sam68 (KHDRBS1) is -0.641; in [7] it was 0.21; in assay [8], -0.569; in assay [9], -0.658; in assay [10], -1.19; in [11], -0.0475. For the same compound, the composite z-score is -1.14 in assay [12]; 0.597 in assay [13]; -0.13 in assay [14]; 0.0479 in the assay with Lefty1; -0.973 in assay [16]. Besides, in assay [1], the composite Z-score is -0.295 (inactive). The z-score in [15] is 0.531; in assay [17], 0.651 (inactive).
For the compound `COC(=O)[C@@]1(Cc2ccc(F)cc2)[C@H]2c3cc(C(=O)N(C)C)n(CCc4ccccn4)c3C[C@H]2CN1C(=O)c1ccccc1`, the composite z-score with Albumin (Bos taurus) is -0.0737; in assay [2], 1; in assay [3], 0.2; in assay [4], 0.827; in assay [5], 2.75; in assay [6], 0.52. The composite z-score in the assay on Sam68 (KHDRBS1) was 1.29; in assay [7] it was -0.464; in assay [8] it was 0.542; in [9] it was 1.47; in assay [10], 1.25; in assay [11], 0.994. The composite z-score in assay [12] was 0.0039; in [13], 0.78; in assay [14] it was 0.0791; with Lefty1, 0.221; in assay [16], -0.108. Moreover, the composite Z-score in assay [1] is 0.004 (inactive). In addition, the z-score in [15] was -0.201; in [17], 2.76 (inactive).

Source of the values: PubChem BioAssay.
